# Assay results as given in PubChem BioAssay AID686978 (National Center for Advancing Translational Sciences (NCATS), 2013).
# Out of some 420,000 compounds screened, about 64,000 (15%) were called active. Another 27% or so got no clear call; they are omitted. Calls follow the shape of the dose curve; as a rule, active = well fitted inhibition curve with a large enough effect; inconclusive = small, poorly fitted or top-dose-only effect; inactive = flat fitted curve, though single readings scatter. Only a sample is shown.
# Test: qHTS for Inhibitors of human tyrosyl-DNA phosphodiesterase 1 (TDP1): qHTS in cells in absence of CPT; also: nearly all actives have a fitted effect of over 55% in size
# Details: DT40 Tdp1-/- hTDP1 cells, no CPT, ATP luminescence, 48 h; activity change, negative = growth inhibition: at 46.2 µM (top of the series)
# In short: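 No-CPT arm: Tdp1-/-;hTDP1 DT40 cells (400/well) plus compounds, incubated ≥48 hr at 37 °C. Readout CellTiter-Glo luminescence.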
# % is scaled to controls: 0 for no effect and ±100 for the full control effect; potency is read from the fitted curve at half-maximal effect.
SMILES,"activity change, negative = growth inhibition",Potency
COc1ccc(C(=O)NCC2CCCCC2)cc1S(=O)(=O)N1CCCC1,-8.77% (inactive),
CNC(=O)c1ccc(NC(=O)c2cccc(C(F)(F)F)c2)cc1,-13.5% (inactive),
S=c1nccc(-c2cc(Cl)sc2Cl)[nH]1,-28% (inactive),
NS(=O)(=O)c1ccc(CCNC(=O)COC(=O)COc2cccc(C(F)(F)F)c2)cc1,5.08% (inactive),
Cc1cc(O)ccc1NC1=CC(=O)CC(C)(C)C1,-10.4% (inactive),
C=CCOc1cccc(C2NC(=O)c3ccccc3O2)c1 (stereo not drawn),-17.6% (inactive),
COc1ccc(NC(=O)COC(=O)Cn2c(C)nc3ccccc32)cc1OC,-18.9% (inactive),
COC(=O)c1ccc(COC(=O)C2CCN(S(=O)(=O)c3c(Cl)cccc3Cl)CC2)o1,-2.71% (inactive),
C/C=C/C(=O)OCC(=O)Nc1ccc(F)cc1Cl,2.04% (inactive),
Cc1cc(S(=O)(=O)N2CCOCC2)ccc1OCC(=O)N1CCOCC1,-12.2% (inactive),
Cc1cnc(NC(=O)c2ccc(Cl)nc2)s1,-9.74% (inactive),
O=C1CCC(CCC(=O)N2CCCC(C(=O)c3ccc(Cl)cc3)C2)=NN1 (stereo not drawn),-5.18% (inactive),
O=C1C(C=NCC2CCCO2)=C(O)c2ccccc21 (stereo not drawn),-16.7% (inactive),
O=C(C1CCN(C2CCN(Cc3ccc4cc(F)ccc4n3)CC2)CC1)N1CCCC1,-18.6% (inactive),
CCOc1ccc(OCc2ccc(C(=O)N(C)c3ccccc3)o2)cc1,,14.6 µM (active)
COc1ccc(CN2CCNC(=O)C2CC(=O)N(C)Cc2ccccn2)cc1OC (stereo not drawn),1.2% (inactive),
Cc1ncc2c(c1CNS(=O)(=O)N(C)C)CCN(C(=O)c1ccccc1F)C2,-14.2% (inactive),
O=S(=O)(NCCSc1ccccn1)c1ccc(Cl)cc1,-8.5% (inactive),
C#CCOCCOCCOCCNc1nc(N2CCN(C(=O)Cn3cc(CCCCN)nn3)CC2)nc(N2CCN(C(=O)[C@H](CCCCN)n3cc(CCC(=O)O)nn3)CC2)n1,1.14% (inactive),
COC(=O)Cc1c(-c2[nH]c3ccccc3c2CC(=O)OC)[nH]c2ccccc12,,14.6 µM (active)
COCC(=O)Nc1cc(C(=O)OC)cc(C(=O)OC)c1,-2.97% (inactive),
Cc1ccc(-c2ccc(C3=CC(=O)CC(C)(C)C3=O)cc2)cc1,-100% (inactive),
CC(NC(=O)c1ccco1)C(=O)Nc1nc(-c2ccccn2)cs1 (stereo not drawn),,5.8 µM (active)
OCCCNC(c1ccccc1)c1ccc(O)cc1 (stereo not drawn),-10% (inactive),
CN1CCN(c2ccc(NC(=O)c3ccccc3)cc2)CC1,28.4% (inactive),
CCOn1c(=O)c(=O)n(O)c2ccccc21,6.1% (inactive),

SMILES,"activity change, negative = growth inhibition",Potency
CC(C)[C@H](NC(=O)N1CC(=O)Nc2ccccc21)C(=O)N[C@@H](Cc1c[nH]c2ccccc12)C(=O)O,0.876% (inactive),
CC(NC(=O)COC(=O)c1ccc2c(c1)OCO2)c1ccccc1 (stereo not drawn),2.55% (inactive),
Cc1c(C)n2c(SCC(=O)N3CCCC3)nnc2[nH]c1=O,0.243% (inactive),
CCOC(=O)N1CCC(NC(=O)Cn2cc3c(n2)CCCCC3)CC1,-11.3% (inactive),
ClC/C=C/C[n+]1ccccc1Cl,-12.5% (inactive),
CCOC(=O)c1c(S(=O)(=O)N2CCC(C(=O)NCc3ccccc3OC)CC2)c(C)n(C)c1C,-5.74% (inactive),
O=C(CN1CCN(S(=O)(=O)/C=C/c2ccccc2)CC1)Nc1ccc(N2CCOCC2)cc1,-6.25% (inactive),
CC(C)OCCCNC(=O)c1cc(Sc2ccc(F)cc2)nc2ccccc12,-86.9% (inactive),
CCCCNCCS(=O)(=O)NCc1ccccc1,-17.8% (inactive),
COc1cccc(N2CC(NS(=O)(=O)c3ccc(Cl)cc3)CC2=O)c1 (stereo not drawn),-18.3% (inactive),
COc1ccccc1C(=O)NC(=O)COC(=O)c1ccco1,-4.23% (inactive),
COC(=O)C(=Nc1ccccc1)/C(C(=O)C(=O)N(C)c1ccccc1)=C(\O)c1ccc(Cl)cc1,-0.772% (inactive),
Cc1cc(N2CCN(Cc3ccc4c(c3)OCO4)CC2)n2ncnc2n1,-17.8% (inactive),
NC(=O)Cn1cc(/C=N\NS(=O)(=O)c2ccccc2)c2ccccc21,19.2% (inactive),
COc1cc(OC)c(/C=C/c2ccnc3ccccc23)c(OC)c1,,8.91 µM (active)
Cc1ccc(C)c(NC(=O)CSc2nnc(Cc3cccn3C)n2-c2ccc(F)cc2)c1,-11.3% (inactive),
CC(C)c1ccc(NC(=O)Cn2nnc(C(=O)NCCc3ccccc3)c2N)cc1,5.52% (inactive),
CCCCNC(=O)C[C@@H]1C[C@@]2(C(=O)OCC)CCC=C2N(Cc2cccc3ccccc23)C1=O,,16.4 µM (active)
O=S(=O)(NCc1ccccn1)c1ccc(F)cc1,-2.5% (inactive),
CCOC(=O)Cc1csc(SCC(=O)Nc2ccc(C)cc2F)n1,,14.6 µM (active)
COc1ccc(C(C)=O)cc1COC(=O)Cn1cnc2ccccc2c1=O,-0.295% (inactive),
O=C(/C=C/c1ccco1)NC(=S)Nc1ccccc1Br,-12.9% (inactive),
CC(=O)OCC(C)n1c(=O)c2ccccc2n1C(C)=O (stereo not drawn),-18.2% (inactive),
O=C(Nc1ccccc1C(=O)O)c1ccc(N2C(=O)C3CC=CCC3C2=O)cc1 (stereo not drawn),7.37% (inactive),
C=C1C=C(C(F)F)n2ncc(C(=O)NCCc3ccccc3OC)c2N1,,17.8 µM (active)
CC(=O)Cc1nsc(NC(=O)c2ccc(COc3ccc(C)cc3)o2)n1,1.76% (inactive),

SMILES,"activity change, negative = growth inhibition",Potency
CC(C)(C)N(Cc1ccccc1)C(=O)c1ccncc1,8.21% (inactive),
CC(=O)Nc1ccc(NC(=O)COc2ncnc3ccccc23)cc1,-12.7% (inactive),
CCc1ccccc1NC(=O)CSc1nnc([C@@H](NC(=O)OC(C)(C)C)C(C)C)o1,,inactive
Fc1ccccc1CNC(=S)Nc1ccc(Cl)cc1,,20.6 µM (active)
CCC(=O)Nc1c(C)n[nH]c1C,-10% (inactive),
CN(C)c1cc(N)c2ccccc2n1 (tested in a mixture with another compound),-26.8% (inactive),
O=C(CCc1ccc(S(=O)(=O)N2CCOCC2)cc1)NN=C1CCCCCCC1,-23.8% (inactive),
Cc1ccc2cc(CN(c3ccc(C)c(C)c3)S(C)(=O)=O)c(=O)[nH]c2c1,-26.3% (inactive),
Cc1ccccc1C(=O)NC(=S)NC1CC1,-9.02% (inactive),
COc1ccc(N(CC(=O)NCCc2ccc(Cl)cc2)S(=O)(=O)c2c(C)nn(C)c2C)cc1,,20.6 µM (active)
COc1ccc(-c2cc(C(F)(F)F)n3nc(C(=O)N4CCOCC4)c(Cl)c3n2)cc1,,29.1 µM (active)
COc1ccc(CNC(=O)CN(Cc2ccc(Cl)cc2)S(C)(=O)=O)cc1,-2.62% (inactive),
CCN1CCN(c2ccc(/C=C/c3ccnc4ccccc34)cc2)CC1,,17.8 µM (active)
CCC(C)(C(=O)NC1CCCCC1)N(C)C(=O)c1ccc2c(c1)OCO2 (stereo not drawn),-9.92% (inactive),
CCOC(=O)Cc1cc(=O)[nH]c(=O)[nH]1,-0.765% (inactive),
COCCn1c(=O)c(-c2cccc(F)c2)nc2cncnc21,2.81% (inactive),
COc1ccc(C(C)=O)cc1COc1ccc(Cl)c(C)c1,,9.2 µM (active)
O=C(Nc1ccc2c(c1)OCO2)c1ccc(N2C(=O)c3ccccc3C2=O)cc1,-6.15% (inactive),
O=C(c1ccc(Cl)c(S(=O)(=O)N2CCCCCC2)c1)N1CCN(c2ccc(O)cc2)CC1,-47.4% (inactive),
COC(=O)CN1C(=O)C(O)=C(C(C)=O)C1c1ccc([N+](=O)[O-])cc1 (stereo not drawn),-5.52% (inactive),
O=C1/C(=C/c2ccc3c(c2)OCO3)CCC/C1=C\c1ccc2c(c1)OCO2,-29.6% (inactive),
COCCCN1C(=O)C(CC(=O)NCc2cccs2)CC(C(=O)N2CCOCC2)=C1C (stereo not drawn),3.62% (inactive),
CCc1ccc(NC(=O)CSc2nnc(-c3cnccn3)n2Cc2ccco2)cc1,-21.8% (inactive),
NS(=O)(=O)c1ccc(NC(=S)NNC(=O)c2cccs2)cc1,-24.8% (inactive),
NS(=O)(=O)c1ccc(N=Cc2ccc(Br)s2)cc1,-1.33% (inactive),
COc1ccccc1OCC(=O)Nc1c2c(nn1-c1ccc(F)cc1)CS(=O)(=O)C2,-2.31% (inactive),

SMILES,"activity change, negative = growth inhibition",Potency
COc1cc(C2C(C(=O)c3cccs3)=C(O)C(=O)N2CCN2CCOCC2)ccc1OCCC(C)C (stereo not drawn),-0.632% (inactive),
Cc1ccc(/C=N/NC(=O)COc2ccccc2-c2ccccc2)cc1,,0.184 µM (active)
CC(C)OC(=O)Cn1nc(C(F)(F)F)c2c1CCCC2,-2.71% (inactive),
CCOC(=O)c1sc(NC(=O)/C=C/c2ccc(C(C)C)cc2)c(C(=O)OCC)c1C,-21.3% (inactive),
Cc1cccc(C)c1NC(=O)C1(N(C(=O)c2ccccn2)c2ccc(O)cc2)CCCCC1,3.63% (inactive),
COc1ccccc1NC(=O)c1oc2ccccc2c1NC(=O)C(C)C,,16.4 µM (active)
CN(C)CCNC(=O)/C(=C/c1cccc([N+](=O)[O-])c1)NC(=O)c1ccccc1,2.73% (inactive),
C#CCOCCOCCOCCNc1nc(N2CCOCC2)nc(N2CCN(C(=O)[C@H](Cc3ccc(O)cc3)n3cc(CCO)nn3)CC2)n1,20.5% (inactive),
COC(=O)[C@@]12C[C@@H](CC(=O)NCCCCc3ccccc3)C(=O)N(CCc3ccc(OC)c(OC)c3)C1=CCC(C)(C)C2,,20.6 µM (active)
Cn1cnc([N+](=O)[O-])c1Sc1n[nH]c(N)n1,-15% (inactive),
COc1ccc(C(=O)CSc2c(C(C)C)cnc3c2c(=O)n(C)c(=O)n3C)cc1,,13 µM (active)
COc1ccc(CCn2c(=N)c(C(=O)NCC3CCCO3)cc3c(=O)n4cccc(C)c4nc32)cc1OC (stereo not drawn),,0.517 µM (active)
NS(=O)(=O)c1ccc(NC(=S)N2CCCC2)cc1,17.6% (inactive),
CC1CCc2sc(C(=O)NCC(c3ccco3)N3CCCCC3)cc2C1 (stereo not drawn),,10.3 µM (active)
C=CCn1c(SCC(=O)NCCCO)nc2sc3c(c2c1=O)CCC3,15.7% (inactive),
CCCC(=O)N1CCC1(C)C(=O)NCc1ccc(SC)cc1 (stereo not drawn),-13.7% (inactive),
O=C(OCCN1C(=O)c2ccccc2C1=O)[C@@H]1CC(O)CN1S(=O)(=O)c1ccccc1[N+](=O)[O-] (stereo partly drawn),4.14% (inactive),
Cc1ccc(NNC(=O)C2CCC2)cc1C,-28.8% (inactive),
CCOc1ccccc1NC(=O)C1=C(C)Nc2ncnn2C1c1ccc(NC(C)=O)cc1 (stereo not drawn),-21% (inactive),
CCCCN1C(=O)C(CC(=O)NCc2cccs2)CC(C(=O)N2CCOCC2)=C1C (stereo not drawn),-0.267% (inactive),
C=CCN(c1ccc(C(=O)Nc2cc(C)cc(C)c2)cc1)S(C)(=O)=O,-24.1% (inactive),
O=C(C1CCCN(S(=O)(=O)c2ccc([N+](=O)[O-])cc2)C1)N1CCCCC1 (stereo not drawn),,16.4 µM (active)
O=C(c1cccc(C(=O)N2CCc3ccccc32)n1)N1CCc2ccccc21,-27% (inactive),
O=C(NCC1CC1)c1onc(CSc2ccccc2)c1C(=O)NCC1CC1,,20.6 µM (active)
CCOCCCNC(=O)C(=O)NCCCOCC,-0.2% (inactive),
